# Test results published in PubChem BioAssay (NCI).
# This is part of a sample that, as a whole, favours compounds with a hit. Of some 79,000 tested, about 15% had one in any assay. A number with no mark means an inactive call. The source made the active and inactive calls. No stated cut-off is given here; in the data, active means growth inhibition above about 70%; inactive means the rest.
# What was measured:
# [1] = NCI Yeast Anticancer Drug Screen. Data for the rad52 strain (AID 147);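 further: 0% = growth of vehicle-treated control cultures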; conditions: S. cerevisiae rad52 mutant growth inhibition, stronger effect = higher value
# Method in brief: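 Read-out: growth inhibition versus vehicle-treated controls. Cells were a DNA repair-deficient yeast strain treated with compounds.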
# [2] = NCI Yeast Anticancer Drug Screen. Data for the rad50EPP+ strain (AID 151);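 further: 0% = growth of vehicle-treated control cultures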; conditions: S. cerevisiae rad50 mutant strain, stronger effect = higher value
# Method in brief: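 Growth inhibition read against vehicle controls in rad50EPP+ yeast, a strain altered in DNA damage repair, after compound exposure.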
# [3] = NCI Yeast Anticancer Drug Screen. Data for the mgt1 strain (AID 153); conditions: S. cerevisiae mgt1 mutant growth inhibition, stronger effect = higher value
# Method in brief: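 mgt1 yeast grown with test compound; read-out is growth inhibition versus vehicle-treated cultures.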
# [4] = NCI Yeast Anticancer Drug Screen. Data for the rad50 strain (AID 155);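 further: 0% = growth of vehicle-only cultures of the same strain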; conditions: S. cerevisiae rad50 strain growth inhibition, stronger effect = higher value
# Method in brief: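 Cells are treated with compound, grown, and their growth is then scored against vehicle-only cultures of the same repair-deficient yeast strain.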
# [5] = NCI Yeast Anticancer Drug Screen. Data for the mec2-1 strain (AID 157); conditions: S. cerevisiae mec2-1 strain, stronger effect = higher value
# Method in brief: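 Yeast mec2-1 mutant treated with compound. Readout: growth inhibition vs vehicle controls.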
# [6] = NCI Yeast Anticancer Drug Screen. Data for the sgs1 mgt1 strain (AID 161);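 further: 0% = growth of cultures given vehicle only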; conditions: S. cerevisiae sgs1 mgt1 strain, stronger effect = higher value
# Method in brief: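 Test agents were incubated with a DNA-repair-mutant yeast strain. Growth was then read and compared against vehicle-treated controls.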
# [7] = NCI Yeast Anticancer Drug Screen. Data for the CLN2oe strain (AID 163);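 further: 0% = growth of vehicle-only control cultures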; conditions: S. cerevisiae CLN2oe strain, stronger effect = higher value
# Method in brief: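 Read-out: yeast growth inhibition, expressed relative to vehicle-only controls. The strain bears an engineered cell-cycle alteration.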
# [8] = NCI Yeast Anticancer Drug Screen. Data for the cln2 rad14 strain (AID 165);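 further: 0% = growth equal to vehicle treated cultures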; conditions: S. cerevisiae cln2 rad14 strain, stronger effect = higher value
# Method in brief: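 cln2 rad14 yeast strain; compound exposure; growth inhibition read vs vehicle controls.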
# [9] = NCI Yeast Anticancer Drug Screen. Data for the bub3 strain (AID 167); conditions: S. cerevisiae bub3 mutant strain, stronger effect = higher value
# Method in brief: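 Part of a panel of yeast mutants defective in DNA damage repair or cell cycle regulation. Each strain is grown with compound, and inhibition is calculated relative to solvent-treated cultures.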
# [10] = NCI Yeast Anticancer Drug Screen. Data for the wt2 strain (AID 169);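 further: 0% = growth of vehicle-treated yeast cultures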; conditions: S. cerevisiae wt2 strain growth inhibition, stronger effect = higher value
# Method in brief: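 Read-out: growth inhibition versus vehicle-treated control cultures after compound exposure of the yeast strain.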
# [11] = NCI Yeast Anticancer Drug Screen. Data for the sgs1 strain (AID 173);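 further: 0% = growth of vehicle-only control cultures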; conditions: S. cerevisiae sgs1 mutant, stronger effect = higher value
# Method in brief: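 Read-out: yeast growth inhibition relative to vehicle controls, following compound exposure of a strain with a defined DNA repair/cell cycle alteration.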
# [12] = NCI Yeast Anticancer Drug Screen. Data for the mlh1 rad18 strain (AID 175); conditions: S. cerevisiae mlh1 rad18 strain growth inhibition, stronger effect = higher value
# Method in brief: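 Yeast w/ defined DNA-repair lesions; compound exposure; growth vs vehicle controls → % inhibition.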
# [13] = NCI Yeast Anticancer Drug Screen. Data for the rad18 strain (AID 177); conditions: S. cerevisiae rad18 mutant growth inhibition, stronger effect = higher value
# Method in brief: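 Readout: growth inhibition vs vehicle controls. Cells: genetically altered yeast strain, DNA repair defect.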
# [14] = at 5.0 µM (retest, dose inferred, filed as 0.5)
# [15] = at 50.0 µM (retest, dose inferred, filed as 5.0)
smiles,measurement,setting,value
CCC(=O)OCCn1c2nc(=O)[nH]c(=O)c-2nc2cc(C)c(C)cc21,growth inhibition,[1]; at 1.2 µM,-10%
same,growth inhibition,[1]; at 3.7 µM,-12%
same,growth inhibition,[1]; at 11.0 µM,-5%
same,growth inhibition,[1]; at 33.0 µM,0%
same,growth inhibition,[1]; at 100.0 µM,0%
same,growth inhibition,[2]; at 1.2 µM,-1%
same,growth inhibition,[2]; at 3.7 µM,-13%
same,growth inhibition,[2]; at 11.0 µM,24%
same,growth inhibition,[2]; at 33.0 µM,73% (active)
same,growth inhibition,[2]; at 100.0 µM,88% (active)
same,growth inhibition,[3]; at 1.2 µM,-1%
same,growth inhibition,[3]; at 3.7 µM,-8%
same,growth inhibition,[3]; at 11.0 µM,3%
same,growth inhibition,[3]; at 33.0 µM,75% (active)
same,growth inhibition,[3]; at 100.0 µM,88% (active)
same,growth inhibition,[4]; at 1.2 µM,-57%
same,growth inhibition,[4]; at 3.7 µM,-17%
same,growth inhibition,[4]; [14],3%
same,growth inhibition,[4]; at 11.0 µM,-9%
same,growth inhibition,[4]; at 33.0 µM,15%
same,growth inhibition,[4]; [15],10%
same,growth inhibition,[4]; at 50.0 µM,33.3%
same,growth inhibition,[4]; at 100.0 µM,44%
same,growth inhibition,[5]; at 1.2 µM,-2%
same,growth inhibition,[5]; at 3.7 µM,-3%
same,growth inhibition,[5]; [14],3%
same,growth inhibition,[5]; at 11.0 µM,-2%
same,growth inhibition,[5]; at 33.0 µM,-4%
same,growth inhibition,[5]; [15],14%
same,growth inhibition,[5]; at 50.0 µM,42.9%
same,growth inhibition,[5]; at 100.0 µM,-1%
same,growth inhibition,[6]; [14],2%
same,growth inhibition,[6]; [15],91% (active)
same,growth inhibition,[6]; at 50.0 µM,57.5%
same,growth inhibition,[7]; at 1.2 µM,-7%
same,growth inhibition,[7]; at 3.7 µM,-5%
same,growth inhibition,[7]; at 11.0 µM,-3%
same,growth inhibition,[7]; at 33.0 µM,-5%
same,growth inhibition,[7]; at 100.0 µM,-2%
same,growth inhibition,[8]; [14],-1%
same,growth inhibition,[8]; [15],3%
same,growth inhibition,[8]; at 50.0 µM,19.9%
same,growth inhibition,[9]; at 1.2 µM,-7%
same,growth inhibition,[9]; at 3.7 µM,-4%
same,growth inhibition,[9]; [14],-2%
same,growth inhibition,[9]; at 11.0 µM,-5%
same,growth inhibition,[9]; at 33.0 µM,5%
same,growth inhibition,[9]; [15],10%
same,growth inhibition,[9]; at 50.0 µM,3.15%
same,growth inhibition,[9]; at 100.0 µM,35%
same,growth inhibition,[10]; at 1.2 µM,-8%
same,growth inhibition,[10]; at 3.7 µM,-1%
same,growth inhibition,[10]; at 11.0 µM,20%
same,growth inhibition,[10]; at 33.0 µM,85% (active)
same,growth inhibition,[10]; at 100.0 µM,93% (active)
same,growth inhibition,[11]; at 1.2 µM,-15%
same,growth inhibition,[11]; at 3.7 µM,-7%
same,growth inhibition,[11]; at 11.0 µM,21%
same,growth inhibition,[11]; at 33.0 µM,83% (active)
same,growth inhibition,[11]; at 100.0 µM,94% (active)
same,growth inhibition,[12]; [14],5%
same,growth inhibition,[12]; [15],29%
same,growth inhibition,[12]; at 50.0 µM,21.1%
same,growth inhibition,[13]; at 1.2 µM,-3%
same,growth inhibition,[13]; at 3.7 µM,-1%
same,growth inhibition,[13]; at 11.0 µM,-1%
same,growth inhibition,[13]; at 33.0 µM,7%
same,growth inhibition,[13]; at 100.0 µM,11%
